# TEAD-YAP inh: TEAD-YAP interaction inhibition, primary screen, TEAD-YAP interaction inhibitor project, luminescence, HEK-TIYL cells; AID 1259422, 2018; TEAD-Gal4/YAP UAS-luciferase luminescence; actives 1.4% (n = 640,000); inhibition, % at 9.12 µM; in the data active = inhibition above about 32%
# GPR151 activ: activators of human GPR151, primary screen, cell-based, PathHunter beta-arrestin, luminescence. PathHunter beta-arrestin GPR151 cells. activation, % at 11.2 µM. actives 1% (n = 650,000); in the data active = activation above about 4.9%
# MITF inh: MITF inhibitors, primary screen, biochemical, AlphaScreen, human; AlphaScreen MITF homodimerization, bead proximity signal; inhibition, % at 2.6 µM; actives 0.91% (n = 650,000); AID 1259374, 2018; in the data active = inhibition above about 50%
# FBW7 act: FBW7 E3 ligase activators, primary screen, biochemical, AlphaScreen, human; normalized activity (activation), % at 26.1 µM; F-box/WD repeat-containing protein 7 (Homo sapiens), Q969H0; AID 1259310, 2017; AlphaScreen FBW7–phospho-cyclin E peptide binding, activator screen; actives 0.13% (n = 650,000); in the data active = normalized activity above about 1.9%;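 also: purified mutant Fbw7 with reduced substrate affinity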
# MITF confirm: MITF inhibitors, retest of hits, confirmation, biochemical, AlphaScreen, triplicate. inhibition, % at 2.6 µM. AlphaScreen MITF homodimerization, biotin/His-MITF beads. shares compounds with MITF inh. actives 16% (n = 4,700);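 active = inhibition above a cutoff derived from the DMSO control wells, cut at about 28% in these data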;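 also: inhibitors lower the bead chemiluminescence by keeping MITF from dimerizing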
# AS interf ctr: AlphaScreen optical interference compounds, counter-screen for MITF inhibitor project, biochemical, triplicate. shares compounds with MITF inh. LysRS AlphaScreen counterscreen, signal interference. inhibition, % at 2.6 µM. AID 1259376, 2018. actives 7.6% (n = 4,700);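 active = inhibition above a cutoff derived from the DMSO control wells, cut at about 30% in these data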
# Hits are given with their value; i = inactive; nt = no result shown. Sampled rows, rich in hits. Any-hit rate of the full collection: about 3.4%.
SMILES,TEAD-YAP inh,GPR151 activ,MITF inh,FBW7 act,MITF confirm,AS interf ctr
O=C(O)COCC(=O)N1CCN(c2ccccc2Cl)CC1,i,i,i,i,nt,nt
COc1ccc(/C=N/NC(=O)C2CC(=O)N(c3ccc(Br)cc3)C2)cc1 (stereo not drawn),i,i,i,i,nt,nt
Cc1cccc(NC(=S)NNC(=O)CC(C)O)c1C (stereo not drawn),i,i,57,i,i,i
CC(C)CCNC(=O)C(=O)NCC1OCCCN1S(=O)(=O)c1ccc(F)cc1 (stereo not drawn),i,i,67,i,i,i
NC(=O)COC(=O)c1oc2ccccc2c1COc1ccccc1,i,i,64,i,i,i
COc1ccc2cc(C)c3nn(CCN4CCCC4)c(=O)n3c2c1,i,i,i,i,nt,nt
CCOC(=O)CCCCC(=O)c1[nH]c(=O)[nH]c1Cn1ccnc1,i,i,i,i,nt,nt
CC(C(=O)NC12CC3CC(CC(C3)C1)C2)N(C)CCOc1ccccc1 (stereo not drawn),i,i,50.8,i,i,i
Nc1ncnc2c1nc(SCCO)n2Cc1ccccc1,i,i,i,i,nt,nt
c1coc(CNCCOc2ccc3ccccc3c2)c1,i,i,87,i,i,i
Cc1cc(OCCN2CCNCC2)cc(C)c1Cl,i,i,62,i,i,i
O=C1CSC(c2cccc([N+](=O)[O-])c2)N1c1cc(Cl)cc(Cl)c1 (stereo not drawn),i,i,i,i,nt,nt
CCOC(=O)N1CCC(N(CCOC)C(=O)Nc2ccc(Cl)c(Cl)c2)CC1,i,i,i,i,nt,nt
O=C(CN1CCN(Cc2ccccc2)CC1)Nc1c2c(nc3c1CCC3)CCCC2,i,i,67.2,i,i,i
CCN1C(=O)CC(Sc2ccccc2N)C1=O (stereo not drawn),i,i,i,i,nt,nt
CCN(CC)C(=O)C1=CC2([N+](=O)[O-])CN(CC(=O)O)CC([N+](=O)[O-])(C1)C2 (stereo not drawn),i,i,i,i,nt,nt
O=C(CC(O)(C(F)(F)F)C(F)(F)F)Nc1ccccc1Br,i,i,i,i,nt,nt
O=C(O)CCCC(=O)Nc1ccc(Cl)c(NC(=O)Cc2ccccc2)c1,i,i,i,i,nt,nt
CN1CCN(CCOCCOc2ccccc2[N+](=O)[O-])CC1,i,i,78.2,i,i,i
CCSc1nnc(NC(=O)c2c(-c3ccccc3Cl)noc2C)s1,i,i,114,i,i,i
CCOC(=O)N1CCC(N2C(=O)c3ccccc3C2Nc2ccccc2C(=O)OC)CC1 (stereo not drawn),i,i,62,i,i,i
O=C(Nc1ccccc1Cl)c1ccccc1[N+](=O)[O-],i,i,i,i,nt,nt
Cc1ccc(-n2c(SCC(=O)NCc3ccco3)nnc2-c2cccnc2)c(C)c1,i,i,i,i,nt,nt
COc1ccc(CN2CCN(Cc3ccccc3[N+](=O)[O-])CC2)cc1OCc1ccccc1,i,i,82,i,i,i
COC(=O)C(C(=O)Nc1ccccc1C)C1CCCC1 (stereo not drawn),i,i,i,i,nt,nt
SMILES,TEAD-YAP inh,GPR151 activ,MITF inh,FBW7 act,MITF confirm,AS interf ctr
O=C(NCc1cccs1)c1nn2c(c1Br)NC(c1cccs1)CC2C(F)(F)F (stereo not drawn),i,i,i,i,nt,nt
COc1ccc(CN2CCC(N3CC(C)OC(C)C3)CC2)c(OC)c1OC (stereo not drawn),i,i,65,i,i,i
CC1CN(CCOCCOc2ccc(Cl)c3ccccc23)CC(C)O1 (stereo not drawn),i,i,i,i,nt,nt
NS(=O)(=O)c1cccc(NC(=O)COC(=O)CNS(=O)(=O)c2ccccc2F)c1,i,i,i,i,nt,nt
Cc1ccc(S(=O)(=O)N(CCO)CC(O)Cn2c3ccccc3c3ccccc32)cc1 (stereo not drawn),i,i,i,i,nt,nt
CCc1ccccc1NC(=O)CSc1nc2nc(C)c(Cc3ccc(F)cc3Cl)c(C)n2n1,i,i,i,i,nt,nt
COc1ccc(-c2ccc(N)cc2)cc1,i,i,i,i,nt,nt
Nc1nc(-c2cccnc2)nn1C(=O)c1ccc([N+](=O)[O-])cc1,i,i,55,i,i,i
O=C(NCC1CCC2(CCN(Cc3cnc(-c4ccccc4)s3)CC2)O1)c1cccnc1 (stereo not drawn),i,i,70,i,i,i
CCOc1cccc(OCCCN2CCN(CC)CC2)c1,i,i,74,i,i,i
CC1CN(CCCOc2ccc(Br)cc2Cl)CC(C)O1 (stereo not drawn),i,i,58,i,i,i
O=[N+]([O-])c1ccc(C2Nc3ccc(Br)cc3C(c3ccccc3)O2)cc1 (stereo not drawn),i,i,57,i,i,i
COc1cc(CN2CCN(c3ccccc3)CC2)cc([N+](=O)[O-])c1O,i,i,52,i,i,i
Cc1cc(C)c(C)c(S(=O)(=O)N2CCN(c3cccc(C(F)(F)F)c3)CC2)c1C,i,i,63,i,i,i
CCN1CCN(CCCCOc2cccc(C(F)(F)F)c2)CC1,i,i,64,i,i,i
CC(=O)c1cccc(NC(=O)Cn2nc(C(F)(F)F)c(Cl)c2C)c1,i,i,i,i,nt,nt
Cc1nc2n(C)c3ccccc3n2c1C(=O)NN,54,i,95,i,i,i
COCCn1c(Cc2ccccc2)nnc1SCC(=O)N1CCOCC1,i,i,i,i,nt,nt
Cc1cc(/C=C(\C#N)C(=O)O)c(C)n1CC(C)C,i,i,i,i,nt,nt
Fc1cccc(CN2CCC(N3CCN(c4ccccc4)CC3)CC2)c1,i,i,77,i,i,i
CC1CN(CCOc2ccc(Br)cc2Cl)CC(C)O1 (stereo not drawn),i,i,51,i,i,i
O=C(NC1CCCCC1)/C(=C\c1cccs1)NC(=O)c1ccccc1,i,i,i,i,nt,nt
Cc1ccc(OCCn2ccnc2)c(C)c1,i,i,i,i,nt,nt
S=c1sc2c(s1)SC1CCCCCCCCCCC1S2 (stereo not drawn),i,i,i,i,nt,nt
CCN1CCN(CCOc2ccc(C(C)=O)cc2)CC1,i,i,78,i,i,i
SMILES,TEAD-YAP inh,GPR151 activ,MITF inh,FBW7 act,MITF confirm,AS interf ctr
CCC(C)NCCOCCOc1ccc(I)cc1 (stereo not drawn),i,i,55,i,i,i
Cc1cc(OCCOCCN2CCN(C)CC2)cc(C)c1Cl,i,i,62,i,i,i
CCN(CC)CCN1CCN(c2ccnc3c(-c4ccco4)cnn23)CC1,i,i,55,i,i,i
NCCNC(CC(=O)Nc1cccc(Cl)c1Cl)C(=O)O (stereo not drawn),i,i,85.3,i,i,33.0
CCCCOC(=O)C1=C(C)NC2=C(C(=O)CCC2)C1c1ccccc1OCC (stereo not drawn),i,i,i,i,nt,nt
Cc1ccc(OCCN2CC(C)OC(C)C2)c(Cl)c1 (stereo not drawn),i,i,64.5,i,i,i
COc1ccc(CC(=O)Nc2cc(C)on2)cc1,i,i,i,i,nt,nt
CN1CCN(CC(=O)c2ccccc2F)CC1,i,i,78.5,i,i,i
CC(C)(C)c1ccc(C(=O)Nc2ncc(Cc3ccc(F)cc3)s2)cc1,i,i,i,i,nt,nt
C=CCOC(=O)COc1ccc2c(=O)c(Oc3ccc(OC)cc3)coc2c1,i,i,75,i,i,i
